# An excerpt weighted towards active compounds, which were near 1.6% of everything screened.
# sEH inh: blocks human soluble epoxide hydrolase activity | P34913 | recombinant human sEH enzymatic activity assay | inhibition, % at 2 µM | 91,000 compounds, 0.34% hits | AID 707; in the data active = inhibition above about 80%
# sEH act: activators of human soluble epoxide hydrolase; activation, % at 2 µM; 91,000 compounds, 0.04% hits; AID 717; purified human sEH enzymatic activity, activator screen; P34913; in the data active = activation above about 37%
# Plk1 PBD FP: blocks phosphopeptide binding to human Plk1 polo box domain | P53350 | Plk1 PBD phosphopeptide binding, fluorescence polarization | inhibition, %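 (tested at about 20 µM)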 | 97,000 compounds, 0.13% hits | AID 693; in the data active = inhibition above about 34%, passing the limit was not always enough
# PLK1 kinase inh: PLK1 (human) kinase inhibition. P53350. recombinant PLK1 kinase, TR-FRET peptide phosphorylation. inhibition, % at 10 µM. 97,000 compounds, 0.53% hits;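 active = inhibition of 50% or more in the single-concentration screen; inactive = inhibition below 50%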;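 also: 0% = DMSO max control and 100% = H-89 dihydrochloride min control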
# PTK2B oligo ant: Pyk2 (human) oligomerization antagonism | Q293 cells, Pyk2 FERM NanoBiT luminescence; hits give low values | 99,000 compounds, 0.83% hits | z-score (the deposit names both 25 µM and 10 µM) | AID 1347419;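 active = Z-score of -3 or lower, scaled per plate to the spread of control and sample wells; inactive = z-score above -3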;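 also: negative z-score means lost luminescence so less FERM oligomerization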
# * = called active by the depositor; · = not tested or not shown.
SMILES,sEH inh,sEH act,Plk1 PBD FP,PLK1 kinase inh,PTK2B oligo ant
CCc1ccc2[nH]c(=O)c(CN(Cc3ccco3)S(=O)(=O)c3ccc4c(c3)OCCO4)cc2c1,-42,39*,-1,-6,0.28
CC(C)CC(c1nnnn1Cc1cccs1)N1CCN(c2nc3ccccc3s2)CC1 (stereo unspecified),1,2,3,-4,-3.6*
CCCc1nc2n[nH]c(N)c2c2c1CCC2,·,·,·,·,0.85
CC1CCCC(C)N1C(=O)Cc1ccccc1 (stereo unspecified),-17,17,9,-1,0.36
O=C(CCCOc1ccc(Cl)cc1Cl)NCCCO,·,·,·,·,1.6
Cc1occc1-c1nnc(SCC(=O)c2c[nH]c3ccccc23)n1C,·,·,-5,1,0.03
Cc1cc(C(=O)CSc2nnc(-c3ccccc3)n2-c2ccccc2)c(C)n1-c1ncn[nH]1,-21,19,36,-4,-3.2*
Cc1cc(NC(=O)CSc2nc3cc(Cl)ccc3s2)no1,-9,7,14,-18,1.1
O=C(CSc1ccc(Cl)cc1)Nc1ccccc1N1CCN(C(=O)c2ccccc2)CC1,12,-13,-13,9,-1.7
COc1ccc(NC(=O)Cn2cc(C(=O)c3ccco3)c3ccccc32)cc1,7,-3,-12,-22,-3*
CCCc1nc2ccccc2c(C(=O)OCC(=O)Nc2ccc(S(=O)(=O)N3CCOCC3)cc2)c1CC,66,-65,18,-2,-4.5*
COc1ccc(C2/C(=C(/O)c3ccccc3)C(=O)C(=O)N2CCO)cc1 (stereo unspecified),16,-14,5,-7,-0.7
O=C(Cn1nc(Cc2cccnc2)c2ccccc2c1=O)N1CCN(C(=O)c2ccco2)CC1,·,·,-9,61*,·
Cc1ccc(SCCC(=O)NCCSCc2ccccc2C)cc1,83*,-83,11,-4,1.3
O=C(COc1ccc2ccccc2c1)Nc1ccc(Cc2ccncc2)cc1,34,-32,7,63*,0.4
CS(=O)(=O)N1CCCC(C(=O)N2CCc3ccccc3C2)C1 (stereo unspecified),-3,2,3,-16,0.58
N#C/C(=C/c1ccc(Sc2nc3ccccc3[nH]2)o1)c1cccc(Br)c1,2,0,3,-4,-3.1*
CC(=O)N1CCCc2cc(S(=O)(=O)NCCC3=CCCCC3)ccc21,·,·,·,·,0.37
N#CCCn1cc(/C=N/O)c(-c2ccc(-c3ccccc3)cc2)n1,·,·,3,-6,-4.1*
CCOC(=O)c1ccc(S(=O)(=O)Nc2ccc3cn[nH]c3c2)cc1,·,·,-4,15,-3*
Clc1cc(Cl)cc(CSc2nnc(-c3sccc3-n3cccc3)o2)c1,1,2,3,-12,-1.6
CCCc1ccc(Oc2cn[nH]c2-c2ccc(O)c(C)c2O)cc1,·,·,·,·,-3.5*
O=C(NNC(=O)c1ccccc1Br)c1ccc(SCC2CCCO2)c([N+](=O)[O-])c1 (stereo unspecified),19,-16,-2,-18,-0.6
CCCCC(=O)NC(c1cccc([N+](=O)[O-])c1)c1c(OC(C)=O)ccc2ccccc12 (stereo unspecified),2,1,-24,-5,-4.3*
COc1ccc(C2Oc3ccccc3C3=C2C(c2cccs2)n2ncnc2N3)cc1 (stereo unspecified),-9,8,-26,1,-3.7*
SMILES,sEH inh,sEH act,Plk1 PBD FP,PLK1 kinase inh,PTK2B oligo ant
CC(=O)CSc1nnc(Cc2ccc3c(c2)OCO3)o1,-17,22,-4,-7,0.95
Cc1cc(NC(=O)CSc2nc3ccc(Cl)cc3[nH]2)no1,-20,17,10,50*,-1.1
COc1ccccc1C1CC(c2cccs2)=Nc2ccccc2S1 (stereo unspecified),10,-11,-12,-9,-0.71
CCn1c(C(=O)N2CCC(C(=O)NCCCSC3CCCCC3)CC2)cc2sccc21,96*,-96,2,-4,·
COc1ccc(NC(=S)N(CCc2nc3cc(C)c(C)cc3[nH]2)Cc2cccnc2)cc1,11,-9,7,2,-1.7
CNC(=O)c1ccccc1S(=O)(=O)c1ccccc1C#N,-23,22,3,-8,-0.1
Cc1cc([N+](=O)[O-])c(NCCCCCCO)c([N+](=O)[O-])c1,-11,8,-32,-24,-0.55
COCc1[nH]nc2c1C(c1cc(OC)c(O)c(OC)c1)C(C#N)=C(N)O2 (stereo unspecified),·,·,·,·,-0.18
